Assay [1] in a line: anti-His antibody binders, primary screen, artefact control for SMM control protein annotation, biochemical, small-molecule microarray, 635 nm fluorescence (AID 1128).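 Also: score merges feature fluorescence with signal-to-noise for each printed compound spot.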 The note with it: anti-His Alexa647 antibody binding, higher = more signal.
Assay [2] relates to Human papillomavirus type 1a E7 protein (residues 1-88). In words: HPV1a E7 small-molecule binders, primary screen, biochemical, small-molecule microarray, residues 1-88, 635 nm (AID 1129). The conditions noted are these: small-molecule microarray binding, fluorescence 635 nm; higher = more signal.
The target of assay [3] is Focal adhesion kinase 1 (Homo sapiens) (UniProt Q05397). In words: small-molecule microarray binders of FAK, primary screen, biochemical, 635/667 nm fluorescence, BSA, DTT (AID 1130).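 Also: composite of spot emission at 667 nm and signal to noise over triplicate slides.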 The note with it: PTK2 binding, 635 nm fluorescence, higher = more signal.
Focal adhesion kinase 1 (Homo sapiens), sequence (Q05397 whole entry, looked up): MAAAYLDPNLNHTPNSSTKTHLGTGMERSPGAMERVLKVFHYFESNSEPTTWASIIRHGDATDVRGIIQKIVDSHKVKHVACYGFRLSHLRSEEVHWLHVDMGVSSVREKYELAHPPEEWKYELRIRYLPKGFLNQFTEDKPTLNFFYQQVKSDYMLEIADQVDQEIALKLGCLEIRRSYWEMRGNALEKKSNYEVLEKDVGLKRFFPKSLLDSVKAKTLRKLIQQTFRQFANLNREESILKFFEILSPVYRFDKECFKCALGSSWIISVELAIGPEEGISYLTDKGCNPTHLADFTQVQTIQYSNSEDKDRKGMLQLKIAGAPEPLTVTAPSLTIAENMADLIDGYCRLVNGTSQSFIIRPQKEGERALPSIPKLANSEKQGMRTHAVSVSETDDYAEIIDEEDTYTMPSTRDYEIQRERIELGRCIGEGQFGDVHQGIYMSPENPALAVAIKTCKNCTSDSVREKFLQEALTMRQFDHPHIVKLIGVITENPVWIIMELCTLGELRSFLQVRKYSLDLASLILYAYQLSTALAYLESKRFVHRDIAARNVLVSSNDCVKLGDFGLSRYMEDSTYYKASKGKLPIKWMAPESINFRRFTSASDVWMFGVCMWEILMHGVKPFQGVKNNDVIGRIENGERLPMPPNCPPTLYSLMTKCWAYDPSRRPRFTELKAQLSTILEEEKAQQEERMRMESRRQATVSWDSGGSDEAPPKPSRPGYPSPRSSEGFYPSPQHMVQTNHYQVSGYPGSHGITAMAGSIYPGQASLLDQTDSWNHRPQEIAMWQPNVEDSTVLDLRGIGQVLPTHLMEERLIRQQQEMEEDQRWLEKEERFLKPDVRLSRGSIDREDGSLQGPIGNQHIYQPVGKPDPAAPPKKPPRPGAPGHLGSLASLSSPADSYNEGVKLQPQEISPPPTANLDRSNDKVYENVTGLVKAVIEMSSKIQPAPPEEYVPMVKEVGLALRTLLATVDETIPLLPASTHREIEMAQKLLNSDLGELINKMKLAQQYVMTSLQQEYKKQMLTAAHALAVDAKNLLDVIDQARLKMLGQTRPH
In assay [4] the test system is Fibrinogen (Alexa647-labelled). In words: fibrinogen binders on compound microarrays, profiling panel, artefact control for SMM control-protein annotation, biochemical, small-molecule microarray, 635/667 nm fluorescence (AID 1131).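 Also: z-score merges 667 nm fluorescence with per-spot signal-to-noise over triplicate slides.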 The conditions noted are these: fibrinogen-A647 binding fluorescence, higher = more signal.
In assay [5] the target is Follistatin (Homo sapiens) (UniProt P19883). In words: follistatin binders on small-molecule microarrays, primary screen, biochemical, small-molecule microarray, 635/667 nm fluorescence (AID 1132). The conditions noted are these: FST binding, 635 nm fluorescence, higher = more signal.
Follistatin (Homo sapiens), sequence (P19883 whole entry, looked up): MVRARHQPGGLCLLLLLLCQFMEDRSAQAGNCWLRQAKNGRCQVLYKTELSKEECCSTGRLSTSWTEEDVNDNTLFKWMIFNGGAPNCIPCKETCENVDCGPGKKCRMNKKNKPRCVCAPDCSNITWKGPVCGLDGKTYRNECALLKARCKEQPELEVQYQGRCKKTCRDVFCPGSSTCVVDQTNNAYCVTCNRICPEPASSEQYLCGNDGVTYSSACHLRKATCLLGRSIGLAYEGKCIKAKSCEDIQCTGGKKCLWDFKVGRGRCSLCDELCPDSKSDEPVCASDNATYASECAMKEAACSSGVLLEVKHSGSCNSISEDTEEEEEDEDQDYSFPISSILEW
Assay [6] has as its target Fibroblast growth factor 2 (Homo sapiens) (UniProt P09038). Nature of the assay: FGF2 binders on small-molecule microarrays, primary screen, biochemical, small-molecule microarray, 635/667 nm fluorescence (AID 1133). The note with it: small-molecule microarray binding, FGF2, fluorescence 635/667; higher = more signal.
The nature of assay [7]: mitochondrial membrane potential change in A549 cells, profiling panel, cell-based, JC-1 fluorescence, basal, 24 h, 100 nL (AID 1138).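 Also: A549 lung adenocarcinoma cells under basal conditions with no added stimulus; test concentration not given here.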 The conditions noted are these: higher = more signal.
A further assay deals with Lefty1. Nature of the assay: Lefty1 binders on small-molecule microarrays, primary screen, biochemical, small-molecule microarray, 635/667 nm fluorescence (AID 1139). The note with it: small-molecule microarray binding, fluorescence 635/667; higher = more signal.
For assay [8], the system named is wheat germ agglutinin (Triticum aestivum), Alexa647-labelled. In words: wheat germ agglutinin binders on compound microarrays, profiling panel, artefact control for SMM control-protein annotation, biochemical, small-molecule microarray, 635/667 nm fluorescence (AID 1140).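 Also: score merges 667 nm feature emission with signal to noise over triplicate slides.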 The conditions noted are these: WGA-A647 binding, 635 nm fluorescence, higher = more signal.
Assay [9] has as its target Luciferin 4-monooxygenase (Photinus pyralis) (UniProt P08659). In words: firefly luciferase enzyme inhibitors, primary screen, biochemical, luminescence, purified enzyme, 2006 set (AID 1141).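 Also: cell-free assay with purified firefly luciferase at 100 ng per well in PBS; test concentration not given here.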 The note with it: SteadyGlo luminescence, 30 min, higher = more signal, called active from +8 up or from −8 down.
The subject of assay [10] is Wnt5a (protein binding on small-molecule microarray). In words: Wnt5a binders on small-molecule microarray, primary screen, biophysical, 635/667 nm fluorescence (AID 1142).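 Also: fluorescence read at 667 nm with signal to noise per printed feature.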 The note with it: 635 nm fluorescence, higher = more signal.
A short description of assay [11]: cell viability in Huh7 cells, primary screen, cytotoxicity control for HCV replication inhibitor project, CellTiter-Glo luminescence, basal, 48 h (AID 1143).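 Also: Huh7 hepatoma cells carrying a hepatitis C replication reporter with no stimulus; test concentration not given here.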 The note with it: Huh7 HCV replicon, higher = more signal, called active from +8 up or from −8 down. On the technique in general: ATP-based viability assays read luminescence as a measure of living cells.
A short description of assay [12]: P. aeruginosa biofilm formation inhibitors, primary screen, PAO1 strain, BacTiter-Glo luminescence, LB-PBS (AID 1144). The conditions noted are these: 12 h, higher = more signal.
The nature of assay [13]: CREB reporter modulators without forskolin, primary screen, cell-based, PC12, CRE-LacZ reporter, unstimulated (AID 1145). The conditions noted are these: no forskolin, luminescence, 4.5 h, higher = more signal, called active from +8 up or from −8 down.
The nature of assay [14]: CREB reporter modulators under forskolin, primary screen, cell-based, PC12, CRE-LacZ reporter, forskolin-stimulated (AID 1146).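 Also: PC12 cells with 6xCRE LacZ reporter stimulated by forskolin 10 µM; beta-galactosidase reporter signal reflecting CREB driven transcription.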 The note with it: luminescence, 4.5 h, higher = more signal, called active from +8 up or from −8 down.
Assay [15] deals with Streptavidin (Streptomyces avidinii) (UniProt P22629). In words: streptavidin binders on small-molecule microarray, primary screen, artefact control for SMM compound annotation, biophysical, 635/667 nm fluorescence (AID 1147).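 Also: signal reflects streptavidin binding to arrayed compounds as a control protein.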 The conditions noted are these: streptavidin binding, higher = more signal.
Streptavidin (Streptomyces avidinii), sequence (P22629 whole entry, looked up): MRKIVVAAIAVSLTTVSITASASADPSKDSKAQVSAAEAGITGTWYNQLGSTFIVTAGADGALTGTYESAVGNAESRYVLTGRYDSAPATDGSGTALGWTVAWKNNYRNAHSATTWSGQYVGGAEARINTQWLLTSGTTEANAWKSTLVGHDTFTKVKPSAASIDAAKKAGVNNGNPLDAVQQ
The nature of assay [16]: small-molecule binders of probe aInhba, primary screen, biochemical, small-molecule microarray, 635/667 nm fluorescence (AID 1148).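 Also: score merges 667nm spot fluorescence with signal-to-noise for antibody binding to printed compounds.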 The note with it: higher = more signal.
In assay [17] the target is Torsin-1A (Homo sapiens) (UniProt O14656). In words: torsin A binders from cell lysate, primary screen, small-molecule microarray, wild-type, 635/667 nm (AID 1149). The note with it: COS7 hTOR1A-WT lysate, 635 nm fluorescence, higher = more signal.
Torsin-1A (Homo sapiens), sequence (O14656 whole entry, looked up): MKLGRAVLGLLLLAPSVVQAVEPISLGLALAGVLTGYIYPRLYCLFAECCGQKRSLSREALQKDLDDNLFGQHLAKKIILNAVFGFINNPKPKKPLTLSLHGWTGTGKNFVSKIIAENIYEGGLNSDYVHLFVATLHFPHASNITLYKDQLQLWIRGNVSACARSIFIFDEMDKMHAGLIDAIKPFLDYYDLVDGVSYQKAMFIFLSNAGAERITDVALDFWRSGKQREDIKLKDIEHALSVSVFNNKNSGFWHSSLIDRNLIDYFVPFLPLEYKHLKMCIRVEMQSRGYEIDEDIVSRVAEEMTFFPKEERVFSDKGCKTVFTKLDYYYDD
For assay [18] the target is unchanged. In words: small-molecule binders of mutant TOR1A in lysate, primary screen, cell lysate, small-molecule microarray, COS7 lysate, 635/667 nm fluorescence (AID 1150).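 Also: score pools 667 nm emission and signal to noise measuring lysate protein binding.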 The note with it: COS7 hTOR1A mutant lysate, 635 nm fluorescence, higher = more signal.
Assay [19] has as its system Sonic hedgehog protein (Shh). Nature of the assay: small-molecule binders of Shh protein, primary screen, biochemical, small-molecule microarray, 635/667 nm fluorescence (AID 1151).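 Also: Shh protein binding to compounds spotted on small-molecule microarray slides; score combines spot fluorescence intensity with signal-to-noise across triplicate slides.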 The note with it: small-molecule microarray binding, 635 nm fluorescence; higher = more signal.

SMILES strings stand for the structures. The source made the active and inactive calls. Unless noted, no rule for the calls is given here.

Luciferin 4-monooxygenase (Photinus pyralis), sequence (P08659 whole entry, looked up): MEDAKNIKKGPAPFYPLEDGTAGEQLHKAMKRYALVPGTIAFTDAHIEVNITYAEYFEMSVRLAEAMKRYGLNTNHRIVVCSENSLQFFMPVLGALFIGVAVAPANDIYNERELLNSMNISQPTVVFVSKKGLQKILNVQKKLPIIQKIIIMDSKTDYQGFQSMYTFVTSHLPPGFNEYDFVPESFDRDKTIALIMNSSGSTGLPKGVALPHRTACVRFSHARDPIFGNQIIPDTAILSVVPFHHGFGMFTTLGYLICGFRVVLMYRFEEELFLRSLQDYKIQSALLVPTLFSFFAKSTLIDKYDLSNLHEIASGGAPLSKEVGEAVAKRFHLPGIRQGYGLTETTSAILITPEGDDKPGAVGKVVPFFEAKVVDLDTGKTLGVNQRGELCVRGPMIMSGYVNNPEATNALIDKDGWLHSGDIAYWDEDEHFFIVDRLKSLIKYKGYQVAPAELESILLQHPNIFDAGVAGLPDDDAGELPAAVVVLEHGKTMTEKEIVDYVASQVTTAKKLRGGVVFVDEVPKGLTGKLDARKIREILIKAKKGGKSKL
Fibroblast growth factor 2 (Homo sapiens), sequence (P09038 whole entry, looked up): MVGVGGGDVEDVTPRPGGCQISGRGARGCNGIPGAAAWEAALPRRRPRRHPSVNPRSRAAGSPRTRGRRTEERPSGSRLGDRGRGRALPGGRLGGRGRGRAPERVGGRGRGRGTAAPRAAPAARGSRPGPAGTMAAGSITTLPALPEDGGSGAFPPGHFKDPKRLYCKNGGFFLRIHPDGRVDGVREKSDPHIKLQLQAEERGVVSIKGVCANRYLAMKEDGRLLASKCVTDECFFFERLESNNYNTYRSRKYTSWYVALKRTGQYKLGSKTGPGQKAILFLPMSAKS

Consider `CCOC(=O)[C@H](CC(C)C)NC(=O)CCC1CC(OC(=O)NCc2ccc3c(c2)OCO3)CC2(CCCC(COC(=O)NCCCN3CCCC3=O)O2)O1` (stereo not given in full), for which the composite z-score in [1] turned out to be 0.581; in assay [2], 1.15; in assay [3], 0.115; in assay [4], 0.741; in assay [5] it was 0.476; in [6], 1.12. Further, the composite z-score with Lefty1 was determined as 0.803; in assay [8] it was 0.911; in [10], 0.353; in [15], 0.657; in assay [16], 0.0154; with Torsin-1A (Homo sapiens) [17], 0.232. The composite z-score with Torsin-1A (Homo sapiens) [18] was 0.92; in assay [19], 1.74. Moreover, the z-score in [7] is 1.26; in assay [9], 0.0579 (inactive); in assay [11], -0.255 (inactive); in [12], -0.767 (inactive); in assay [13], 0.0167 (inactive); in assay [14], -0.413 (inactive).
On to `CCCCc1nc2c(c3c1C[C@H](C)OC3)CN(CCOc1ccccc1)CC2`, for which the composite z-score in assay [1] is 0.818; in [2], 0.334; in assay [3], -0.117; in [4], 0.75; in assay [5], 0.766; in assay [6] it was 0.913. For the same compound, the composite z-score in the assay with Lefty1 is 1.23; in [8], 0.38; in [10], 0.0426; in assay [15] it was 0.501; in assay [16] it was -0.1; with Torsin-1A (Homo sapiens) [17] it was 0.599. For the same compound, the results for the composite z-score (with Torsin-1A (Homo sapiens) [18]; in [19]) were -0.0271 and 1.32, respectively. In addition, the z-score in assay [7] was 3.89; in [9], -1.94 (inactive); in assay [11], -1.65 (inactive); in assay [12] it was -2.34 (inactive); in assay [13], 7.15 (inactive); in assay [14], -1.03 (inactive).
Turning to `O=c1n(Cc2cc3c(cc2Cl)OCO3)c(=O)n2n1CC[C@@H]1C(=NOCc3ccccc3)[C@H]3O[C@H]3[C@@H](O)[C@@H]12`, the composite z-score is 0.559 in assay [1]; 0.459 in [2]; -0.0758 in assay [3]; 0.623 in assay [4]; 0.444 in assay [5]; 0.784 in assay [6]. The composite z-score is 0.716 in the assay with Lefty1; 0.125 in [8]; 0.141 in assay [10]; 0.767 in assay [15]; -0.0509 in [16]; 0.582 with Torsin-1A (Homo sapiens) [17]. For the same compound, the results for the composite z-score (with Torsin-1A (Homo sapiens) [18]; in assay [19]) were 0.223 and 0.365, respectively. In addition, the z-score in assay [7] was 0.679; in assay [9] it was -1.8 (inactive); in assay [11], -0.742 (inactive); in [12], 0.692 (inactive); in [13] it was 0.16 (inactive); in [14], 1.87 (inactive).
Regarding `COC(=O)C=CCCc1coc(C=CCNC(=O)OC)n1`, the composite z-score in [1] is 0.803; in assay [2], -0.259; in [3], 0.256; in assay [4] it was 0.247; in assay [5], 1.15; in [6] it was 1.04. For the same compound, the composite z-score with Lefty1 is 1.37; in assay [8], 0.0559; in [10], 0.4; in assay [15], 0.0242; in assay [16], 0.432; with Torsin-1A (Homo sapiens) [17], 0.583. Moreover, the composite z-score was 0.205 in the assay with Torsin-1A (Homo sapiens) [18] and 1.15 in assay [19]. Moreover, the z-score in [7] was -1.15; in assay [9], 0.122 (inactive); in assay [11] it was -0.0328 (inactive); in [12], -0.0662 (inactive); in [13] it was 0.38 (inactive); in assay [14] it was 0.702 (inactive).
`COC(=O)NCC=Cc1nc(CCCO)co1`: the composite z-score in assay [1] is 0.53; in [2], 0.804; in assay [3], -0.0457; in assay [4], 0.0947; in [5], 0.614; in assay [6], 0.564. In addition, the composite z-score in the assay with Lefty1 was 0.706; in [8], -0.0407; in [10] it was 0.134; in assay [15], 0.362; in assay [16], -0.353; in the assay with Torsin-1A (Homo sapiens) [17], 0.519. The composite z-score with Torsin-1A (Homo sapiens) [18] amounted to 0.802; in assay [19], 0.883. Moreover, the z-score is -0.223 in assay [7]; 0.604 (inactive) in assay [9]; -0.068 (inactive) in assay [11]; 0.633 (inactive) in assay [12]; 0.286 (inactive) in assay [13]; -0.0562 (inactive) in assay [14].

These data come from PubChem BioAssay.
